FAS-TE inh: FAS thioesterase (human) inhibition | 360,000 tested, 0.67% active | recombinant FAS-TE, OMFH fluorogenic substrate, fluorescence endpoint | inhibition, % at 15 µM | AID 602261;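 active means compounds whose normalised, plate-corrected inhibition of enzyme fluorescence in the single-dose primary screen is 50% or more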;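 further: 0% = DMSO with enzyme and 100% = substrate without enzyme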
NPR2 activator: GC-B (human) receptor activation; P20594; HEK293-GC-B cells, CNP EC30, cGMP TR-FRET; 0% at EC30 CNP, 100% saturating CNP; activation, % at 10 µM; 370,000 tested, 0.11% active; AID 1920062;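 active means activation at 10 µM reaching about 35% in either raw or pattern-adjusted values, limit read from the data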
Target sequence (P20594 whole entry, looked up): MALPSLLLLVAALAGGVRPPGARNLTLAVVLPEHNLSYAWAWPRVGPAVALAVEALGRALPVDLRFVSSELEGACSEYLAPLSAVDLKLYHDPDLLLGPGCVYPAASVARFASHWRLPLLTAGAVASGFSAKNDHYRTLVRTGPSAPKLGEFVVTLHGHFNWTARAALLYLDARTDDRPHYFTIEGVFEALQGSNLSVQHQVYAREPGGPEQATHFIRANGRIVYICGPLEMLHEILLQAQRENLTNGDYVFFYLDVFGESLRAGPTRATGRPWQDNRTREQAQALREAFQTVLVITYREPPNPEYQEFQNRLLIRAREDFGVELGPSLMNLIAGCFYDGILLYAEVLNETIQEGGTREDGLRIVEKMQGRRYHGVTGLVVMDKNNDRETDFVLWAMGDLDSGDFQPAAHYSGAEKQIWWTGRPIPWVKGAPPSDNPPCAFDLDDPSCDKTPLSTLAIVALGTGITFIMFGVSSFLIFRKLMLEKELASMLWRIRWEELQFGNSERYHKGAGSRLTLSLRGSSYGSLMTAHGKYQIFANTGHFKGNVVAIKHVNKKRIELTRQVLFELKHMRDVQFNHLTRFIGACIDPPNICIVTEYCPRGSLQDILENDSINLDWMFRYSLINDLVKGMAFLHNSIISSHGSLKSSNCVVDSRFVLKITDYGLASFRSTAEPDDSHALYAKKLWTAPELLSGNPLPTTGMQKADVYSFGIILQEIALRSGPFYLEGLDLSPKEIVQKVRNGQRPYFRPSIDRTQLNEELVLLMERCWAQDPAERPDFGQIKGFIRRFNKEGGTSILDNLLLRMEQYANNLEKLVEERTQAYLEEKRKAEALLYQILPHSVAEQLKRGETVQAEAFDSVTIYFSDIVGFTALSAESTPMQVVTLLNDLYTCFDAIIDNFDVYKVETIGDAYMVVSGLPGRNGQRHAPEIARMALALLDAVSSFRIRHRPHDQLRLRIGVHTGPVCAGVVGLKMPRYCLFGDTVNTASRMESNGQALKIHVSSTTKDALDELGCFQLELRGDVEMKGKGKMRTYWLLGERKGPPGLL
GC-A act: GC-A (human) enzyme activation; HEK293 GC-A cells, cGMP TR-FRET, EC30 ANP; 0% at EC30 ANP, 100% saturating ANP; P16066; 370,000 tested, 0.14% active; activation, % at 10 µM; in the data active means activation above about 40%
aDG glyco up: increases alpha dystroglycan glycosylation; Pro5-aDG cells, alpha-DG glycosylation AlphaScreen (IIH6); 0% Pro5, 100% B10-LARGE cell signal; activation, % at 10 µM; 360,000 tested, 0.22% active;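 active means activation of at least 8% versus controls, or a plate z-score of at least 8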;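 further: Pro5 are CHO cells carrying HIG-tagged alpha-DG that lacks glycosylation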
FAS-TE inh conf: FAS thioesterase (human) inhibition, confirmation. shares compounds with FAS-TE inh. recombinant FAS-TE, OMFH fluorogenic substrate, fluorescence. inhibition, % at 15 µM. 2,300 tested, 45% active;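 active means compounds inhibiting the enzyme by at least 50% at 15 µM in any one of the replicates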;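 further: 0% = enzyme with DMSO only and 100% = wells lacking enzyme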
Numbers without * were called inactive. In the library only some 1.1% were active in any assay of this set; here they are far more common.

Screening O=C(Oc1ccccc1C(=O)Nc1ccccc1)c1ccc(Br)c([N+](=O)[O-])c1 returned FAS-TE inh 78*, NPR2 activator -3, GC-A act 4, aDG glyco up 1 and FAS-TE inh conf 76*.
For O=C(Nc1cccc([N+](=O)[O-])c1)NC1CCCCCCC1 the results were FAS-TE inh 53*, NPR2 activator -10, GC-A act 2, aDG glyco up 1 and FAS-TE inh conf 63*.
`O=C(CCNC(=O)c1ccc([N+](=O)[O-])cc1)NCCC1=CCCCC1` gave FAS-TE inh 76*, NPR2 activator -5, GC-A act -1, aDG glyco up 0 and FAS-TE inh conf 83*.
`C[C@H](NC(=O)c1nc[nH]c1C(=O)N[C@@H](CCCCNC(=O)OC(C)(C)C)C(=O)OC(C)(C)C)C(=O)OCc1ccccc1` gave FAS-TE inh 87*, NPR2 activator 6, GC-A act 1, aDG glyco up 1 and FAS-TE inh conf 74*.
CCC[C@H]1[C@H](N)CC[C@@]23CCCN2C(=O)CCC[C@@H]13 was read as NPR2 activator -3 and GC-A act -2.
`CC(C)(C)N1C(=O)[C@H]2[C@@H](c3ccc(Br)cc3)N3C(=O)N(c4ccc(Br)cc4)C(=O)[C@@]3(Cc3ccccc3)[C@H]2C1=O` gave FAS-TE inh 91*, aDG glyco up 0 and FAS-TE inh conf 51*.
Cc1ccc(C2c3c(n[nH]c3C)C(=O)N2c2ccccc2)cc1 (stereo not drawn) was read as NPR2 activator -6 and GC-A act -3.
Screening Cc1nn(Cc2ccc([N+](=O)[O-])cc2)c(=O)n1-c1cccc(Cl)c1 returned FAS-TE inh 66*, NPR2 activator 3, GC-A act 3, aDG glyco up 0 and FAS-TE inh conf 75*.
Screening COc1ccc([C@@H]2[C@@H]3C(=O)N(C(C)(C)C)C(=O)[C@@H]3[C@]3(Cc4ccccc4)C(=O)N(c4ccc(C)cc4)C(=O)N23)cc1 returned FAS-TE inh 22, NPR2 activator 3, GC-A act -1 and aDG glyco up 0.
For O=C(Cc1cn(Cc2ccccc2)c2ccccc12)Nc1ccc(Nc2cccnc2)cc1 the results were NPR2 activator -5 and GC-A act -1.
For Cc1ccc(/C=N\NC(=O)C2CN(S(=O)(=O)c3ccccc3)CCN2S(=O)(=O)c2ccccc2)cc1 (stereo not drawn) the results were FAS-TE inh 81*, NPR2 activator 4, GC-A act 4, aDG glyco up 0 and FAS-TE inh conf 19.
For O=C(COC(=O)C1CCCCC1)Nc1cc([N+](=O)[O-])ccc1F the results were FAS-TE inh 63*, NPR2 activator -1, GC-A act 2, aDG glyco up 0 and FAS-TE inh conf 69*.
COc1cc(/C=C2\SC(=O)N(Cc3ccc(Cl)cc3)C2=O)cc([N+](=O)[O-])c1O was read as FAS-TE inh 72*, NPR2 activator -4, GC-A act 12, aDG glyco up 1 and FAS-TE inh conf 38.
CC(C)C(=O)N1CCC2(CC1)Oc1ccc(F)cc1C(=O)C21CC(c2ccc(Cl)cc2)=NO1 (stereo not drawn) was read as FAS-TE inh 48, NPR2 activator 2, GC-A act -2 and aDG glyco up 1.
Screening Cc1c(C(=O)OCCOc2ccc(Br)cc2)sc(=S)n1C returned FAS-TE inh 69*, NPR2 activator -2, GC-A act 2, aDG glyco up 0 and FAS-TE inh conf 63*.
O=C(CC1C[C@H](C(=O)N2CCCCC2)[C@@]2(CCc3ccccc3)c3[nH]c4ccccc4c3CCN2C1=O)NCc1ccco1 (stereo partly drawn) was read as FAS-TE inh 28, NPR2 activator -13, GC-A act -20 and aDG glyco up 0.
Screening CCC(C)CNC(=O)c1cn(C(C)c2ccccc2)nn1 (stereo not drawn) returned NPR2 activator -4 and GC-A act 6.
COC(=O)[C@]12C[C@H](CC(=O)NCc3cccc(C(F)(F)F)c3)C(=O)N(Cc3ccco3)C1=C[C@H](C(C)C)O[C@@H]2C1CC1 was read as NPR2 activator -9 and GC-A act -11.
CCOC(=O)C1=C(C)N(CCCCCC(=O)O)C(=O)NC1c1cccc([N+](=O)[O-])c1 (stereo not drawn) was read as FAS-TE inh -1, NPR2 activator 1, GC-A act 4 and aDG glyco up 0.
For O=C(CSc1ccc([N+](=O)[O-])cn1)Nc1ccc2c(c1)OCO2 the results were FAS-TE inh 86*, NPR2 activator 2, GC-A act -2, aDG glyco up 0 and FAS-TE inh conf 57*.
Screening CCOC(=O)[C@H]1[C@H]2COc3cc(OC)ccc3[C@@H]2N2C(=O)c3cc(F)ccc3NC(=O)[C@@]12C returned FAS-TE inh 1, NPR2 activator -1, GC-A act -1 and aDG glyco up 0.
For COC(=O)c1cc2c(c3c4cc(C)ccc4n(S(=O)(=O)c4ccc(OC)cc4)c13)C(=O)N(C)C2 the results were NPR2 activator 7 and GC-A act -5.
For CCN1CCCCC(NC(=O)c2ccccc2C)C1=O (stereo not drawn) the results were NPR2 activator 8 and GC-A act 3.
CC(c1ccccc1)n1c(SCC(=O)N2CC(=O)Nc3ccccc32)nc2ccccc2c1=O (stereo not drawn) was read as FAS-TE inh 56*, NPR2 activator -16, GC-A act -27, aDG glyco up 0 and FAS-TE inh conf 27.
Screening COc1ccc(Cn2ccc3ccc(-c4ccc5ccn(Cc6ccc(OC)cc6)c5c4)cc32)cc1 returned NPR2 activator 0 and GC-A act 3.
`CCOC1=C2[C@H](c3ccccc3)N(S(=O)(=O)c3ccccc3)C[C@H]2n2c(=O)n(-c3ccccc3)c(=O)n2C1` gave FAS-TE inh 73*, NPR2 activator 0, GC-A act -3, aDG glyco up 0 and FAS-TE inh conf 39.
Screening Cc1cc(C)cc(NC(=O)CCNC(=O)c2ccc([N+](=O)[O-])cc2)c1 returned FAS-TE inh 69*, NPR2 activator -4, GC-A act 0, aDG glyco up 0 and FAS-TE inh conf 16.
CC(C)(C)NC(=O)/C(=C/c1ccccc1F)NC(=O)c1ccc([N+](=O)[O-])cc1 was read as FAS-TE inh 42, NPR2 activator 0, GC-A act 1 and aDG glyco up 1.
Screening O=C(CNS(=O)(=O)c1cccc2ccccc12)N1CCN(c2ncccn2)CC1 returned NPR2 activator -23 and GC-A act -29.
Screening COc1ccc(/C=N/Nc2nc(Nc3ccccc3)nc(N3CCCCC3)n2)c(OC)c1 returned FAS-TE inh 50*, NPR2 activator -3, GC-A act 7, aDG glyco up 1 and FAS-TE inh conf 23.
`Cc1ccc(-c2cc(C#N)c(=O)n(Cc3c(Cl)cccc3Cl)c2)cc1` gave FAS-TE inh 17, NPR2 activator -3, GC-A act 3 and aDG glyco up 0.

Bioassay records (PubChem BioAssay)
